In all, about 66,000 compounds went through this assay and about 960 (1.5%) showed an effect of 50% or more. This excerpt belongs to a sample that is enriched for strong results.
System: Trypanosoma brucei
Assay: Trypanosoma brucei 72 hour study
Type: functional, organism-based
Set-up: scale not given: in the data most compounds retested in dose-response had high values

For `O=C(NCCN1CCOCC1)c1ccc(-n2ccc3ccccc32)s1`, the “Percent Effect” value (30 µM, 30.03 µM) was 63.33%.
With `CCN(CC)CCNC(=O)c1ccc(-n2ccc3ccccc32)s1` the “Percent Effect” value (30 µM, 30.03 µM) was -12.39%.
`O=C(NCCCN1CCCCC1)c1ccc(-n2ccc3ccccc32)s1` was tested, and the “Percent Effect” value (30 µM, 30.03 µM) was 80.76%.
`O=C(NCCCN1CCOCC1)c1ccc(-n2ccc3ccccc32)s1` was tested, and the “Percent Effect” value (30 µM, 30.03 µM) was -4.421%.
With `O=C(NCCCN1CCCC1=O)c1ccc(-n2ccc3ccccc32)s1` the “Percent Effect” value (30 µM, 30.03 µM) was 23.58%.
With `Cn1ccc2c(C(=O)NCCCN3CCCC3)cccc21` the “Percent Effect” value (30 µM, 30.03 µM) was -4.832%.
`COc1cc(Oc2cnc3ccccc3n2)ccc1CN1CCCC1` was tested, and the “Percent Effect” value (30 µM, 30.03 µM) was -18.27%.
In the case of `CC1CCCCN1C(=O)c1n[nH]c(=O)c2ccccc12` (centres undefined), the “Percent Effect” value (30.3 µM, […]) is reported as -7.93%.
In the case of `Cn1nnc2c1CCN(Cc1ccncc1)C2COCC1CC1.O=C(O)C(F)(F)F.O=C(O)C(F)(F)F` (centres undefined), the “Percent Effect” value (30 µM, 30.03 µM) is reported as 49.24%.
In the case of `CCOCc1ccccc1NC(=O)NCC(C)(O)c1cccs1` (centres undefined), the “Percent Effect” value (30 µM, 30.03 µM) is reported as -46.58%.
`CCOCc1ccccc1NC(=O)NCC(C)(O)c1cc(C)oc1C` (centres undefined) was tested, and the “Percent Effect” value (30 µM, 30.03 µM) was -15.34%.
In the case of `CCOCc1ccccc1NC(=O)NCC(C)(O)c1ccsc1` (centres undefined), the “Percent Effect” value (30 µM, 30.03 µM) is reported as 56.33%.
For `Cc1nonc1CN(C)c1nc(-c2ccco2)nc2c1CCN(C)CC2`, the “Percent Effect” value (30 µM, 30.03 µM) was -56.96%.
In the case of `O=C(NCCc1coc(-c2ccccc2)n1)NC1CC1`, the “Percent Effect” value (10 µM) is reported as 101.4% and the “Percent Effect” value (30.3 µM, […]) is reported as 100%.
For `COc1ccc(-c2nc(CCNC(=O)NC3CCC(O)CC3)co2)cc1` (centres undefined), the “Percent Effect” value (30 µM, 30.03 µM) was -54.4%.
With `Cc1ccc(-c2nc(CCNC(=O)NC3CCC(O)CC3)co2)cc1` (centres undefined) the “Percent Effect” value (10 µM) was -4.374% and the “Percent Effect” value (30.3 µM, […]) was 17.54%.
With `O=C(NCCc1coc(-c2ccc(F)cc2)n1)NC1CC1` the “Percent Effect” value (10 µM) was 99.81% and the “Percent Effect” value (30.3 µM, […]) was 99.45%.
For `O=C(NCCc1coc(-c2ccc(F)cc2)n1)NC1CCC(O)CC1` (centres undefined), the “Percent Effect” value (30 µM, 30.03 µM) was -16.25%.
`Cc1ccc(-c2nc(CCNC(=O)NC3CCN(C)CC3)co2)cc1` was tested, and the “Percent Effect” value (30 µM, 30.03 µM) was 6.387%.
With `CO[C@@H]1CN(c2ccccc2)S(=O)(=O)[C@@]12CCN(C(=O)N(C)C)C2` the “Percent Effect” value (30.3 µM, […]) was 5.082%.
With `O=C1C[C@H]2CC[C@@H](CN1)N2C(=O)CCc1ccsc1` the “Percent Effect” value (30.3 µM, […]) was 5.085%.
For `CCc1n[nH]c(C2CN(C(=O)c3ncoc3C(C)C)CCO2)n1` (centres undefined), the “Percent Effect” value (30.3 µM, […]) was 10.22%.
With `COCCN(Cc1cccs1)c1nc(CCN)nc2ccccc12` the “Percent Effect” value (30 µM, 30.03 µM) was 3.665%.
With `COCCN(CC1CC1)c1nc(CCN)nc2sc(C)c(C)c12` the “Percent Effect” value (30 µM, 30.03 µM) was 105.1%.
With `Cc1sc2nc(CCN)nc(N(C)CCCC3CCCO3)c2c1C` (centres undefined) the “Percent Effect” value (30 µM, 30.03 µM) was 73.15%.
`CCN(CCN(C)C)c1nc(CCN)nc2sc(C)c(C)c12` was tested, and the “Percent Effect” value (30 µM, 30.03 µM) was -19.52%.
`Cc1sc2nc(CCN)nc(N(CCN(C)C)CC3CCCO3)c2c1C` (centres undefined) was tested, and the “Percent Effect” value (30 µM, 30.03 µM) was 33.05%.
`COCCN(CC1CC1)c1nc(CCN)nc2ccccc12` was tested, and the “Percent Effect” value (30 µM, 30.03 µM) was 27.63%.
In the case of `O=C(O)C(F)(F)F.O=C1CCC2(CCN(Cc3nccs3)CC2)N1Cc1ccccc1`, the “Percent Effect” value (30 µM, 30.03 µM) is reported as -8.129%.
`O=C(O)C(F)(F)F.O=C1CC[C@H]2[C@H](CCN2C(=O)C2CCOC2)N1Cc1ccncc1` (some centres undefined) was tested, and the “Percent Effect” value (30 µM, 30.03 µM) was -22.31%.
For `Cc1noc(C)c1CN1C[C@H](OCC2CCN(C)CC2)[C@H]2COC[C@H]21.O=C(O)C(F)(F)F.O=C(O)C(F)(F)F`, the “Percent Effect” value (30.3 µM, […]) was -21.15%.
For `Cc1nc(COCC2CN(C(=O)N(C)C)Cc3nccn3C2)cs1.O=C(O)C(F)(F)F` (centres undefined), the “Percent Effect” value (30.3 µM, […]) was -49.05%.
In the case of `CCn1ncc2c1C(COC)CN(Cc1cccnc1)C2.O=C(O)C(F)(F)F.O=C(O)C(F)(F)F.O=C(O)C(F)(F)F` (centres undefined), the “Percent Effect” value (30.3 µM, […]) is reported as -94.72%.
For `COc1cc(N2CC[C@@H](O)[C@@H]2Cc2ccncc2)ncn1.O=C(O)C(F)(F)F`, the “Percent Effect” value (30 µM, 30.03 µM) was 35.07%.
In the case of `COc1ncccc1-c1ncccc1NC(=O)C(C)C`, the “Percent Effect” value (30 µM, 30.03 µM) is reported as 34.88%.
With `COc1ccc(F)c(-c2ncccc2NC(=O)C(C)C)c1` the “Percent Effect” value (30 µM, 30.03 µM) was 20.56%.
With `COc1cc(F)ccc1-c1ncccc1NC(=O)C(C)C` the “Percent Effect” value (30 µM, 30.03 µM) was 52.34%.
In the case of `Cl.Nc1ncnc2nc(C3CCCCN3)ccc12` (centres undefined), the “Percent Effect” value (30.3 µM, […]) is reported as 5.297%.
`COCCN1CCC(CN(CC2CCCO2)C(=O)CNC(C)=O)CC1` (centres undefined) was tested, and the “Percent Effect” value (30 µM, 30.03 µM) was 3.281%.
With `CCn1cc(CN2CCCN(C(=O)CCn3cc(C)cn3)CC2)cn1` the “Percent Effect” value (30.3 µM, […]) was -9.74% and the “Percent Effect” value (10 mM, 10 mM as filed; unlikely as a test dose) was -22.46%.
For `CCCNC(=O)c1cc(-c2cnc(N3CCCC3)nc2)cn1C`, the “Percent Effect” value (30.3 µM, […]) was -994.8%.
In the case of `CN(C)CCNC(=O)c1cc(-c2cnc(N3CCOCC3)nc2)cn1C.O=C(O)C(F)(F)F`, the “Percent Effect” value (30.3 µM, […]) is reported as -753.9%.
`CN(C)CCNC(=O)c1cc(-c2cnc(N3CCCC3)nc2)cn1C.O=C(O)C(F)(F)F` was tested, and the “Percent Effect” value (30 µM, 30.03 µM) was 97.37%.
With `Cl.Cn1nc(C2CCCN(Cc3cc(F)ccc3F)C2)c2nccnc21` (centres undefined) the “Percent Effect” value (30.3 µM, […]) was 20.63%.
`CN1[C@@H](C(=O)NCC2CC2)C[C@H]2CN(Cc3ccsc3)C[C@H]21.O=C(O)C(F)(F)F.O=C(O)C(F)(F)F` was tested, and the “Percent Effect” value (30.3 µM, […]) was -48.96%.

From ChEMBL document CHEMBL3988442, “University of Dundee, Small-Polar-MMV Screening Library” (2021)
